High-throughput results (PubChem)
Rango release inh: inhibitors of RanGTP-induced Rango-importin beta complex dissociation; Potency, µM (doses to about 46.1 µM); actives 0.071% (n = 340,000); O95149+P62826; Biochemical FRET Rango-importin beta, RanGTP-induced dissociation; calls by dose curve; further: nearly all actives have a fitted effect of over 45% in size
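Compounds preincubate 5 min with complex of recombinant Rango and importin beta in PBS with 1 mM DTT. Ran (0.6 uM) loaded with 2 mM GTP plus 0.2 uM RCC1 starts dissociation; FRET is recorded 45 min later.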
PI5P4Ka inh: PI5P4K alpha (human) kinase inhibition. actives 1.2% (n = 330,000). max response, %. P48426. PI5P4Kalpha enzyme, ADP-Glo luminescence, 60 min; stronger effect = lower value. AID 652105; active means max response of -50% or lower; inconclusive means between -30% and -50%; inactive means -30% or higher; further: value at the top dose of about 77 µM
Target sequence (P48426 whole entry, looked up): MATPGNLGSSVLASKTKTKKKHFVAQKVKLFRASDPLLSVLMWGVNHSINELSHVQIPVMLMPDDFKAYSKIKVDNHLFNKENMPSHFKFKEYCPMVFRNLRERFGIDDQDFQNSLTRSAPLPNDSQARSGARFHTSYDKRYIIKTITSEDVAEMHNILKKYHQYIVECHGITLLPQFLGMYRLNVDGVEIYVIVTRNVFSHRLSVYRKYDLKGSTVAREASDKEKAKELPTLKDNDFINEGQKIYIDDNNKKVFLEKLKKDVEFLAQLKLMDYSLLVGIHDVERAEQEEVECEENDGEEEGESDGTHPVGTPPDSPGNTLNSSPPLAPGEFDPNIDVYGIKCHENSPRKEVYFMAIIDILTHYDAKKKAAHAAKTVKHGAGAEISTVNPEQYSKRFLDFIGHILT
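ADP-Glo luminescence end-point read after a 60 min room-temperature kinase reaction of PI5P4Kalpha plus substrate, initiated with ATP at 5 microM final. Buffer: 0.038 M HEPES pH 7.4, EGTA, 0.1% CHAPS, 5% DMSO.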
VDR inhibitor: vitamin D3 receptor (human) inhibition. P11473. VDR-SRC2-3 peptide fluorescence polarization, 2 h. Potency, µM, hits mostly inhibitors. actives 0.93% (n = 400,000). AID 504847
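FP read-out; VDR + SRC2-3 coactivator peptide; 23 nl compound by pintool; 2 h RT incubation; reagents held at 4 deg C, protected from light.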
KAT2A inh: GCN5L2 (KAT2A) acetyltransferase inhibition. Q92830. GCN5L2 HAT assay, ThioGlo1 CoA-SH fluorescence. Potency, µM (top dose mostly 58.9 µM), hits mostly inhibitors. actives 0.21% (n = 390,000)
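Preincubate 20nM GCN5L2 with compound 15 min, RT → add 50uM ThioGlo1 + 75uM H3(1-25) + 70uM acetyl-CoA → read fluorescence 0 and 20 min. Primary qHTS; fluorescent artifacts likely.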
Rango-impB inh: prevents formation of the Rango-importin beta complex; Q14974; Potency, µM (highest dose often 92.2 µM); Rango CFP/YFP FRET sensor + importin beta, 45 min; actives 0.031% (n = 340,000); calls by dose curve; further: nearly all actives have a fitted effect of over 15% in size
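FRET biosensor Rango (snurportin 1 IBB between N-terminal EYFP and C-terminal Cerulean), 50 nM in PBS/1 mM DTT/0.02% Tween-20/0.1% BSA, preincubated 5 min RT with compound; 0.125 microM importin beta added, 45 min RT, CFP/YFP FRET ratio read.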
PLK1 PBD block: inhibitors of human PLK1 polo-box domain binding; Potency, µM, most hits filed as inhibitors; actives 2.8% (n = 360,000); Plk1 PBD binding of FITC phosphopeptide, fluorescence polarization; further: series mostly up to about 57 µM; nearly all actives have a fitted effect of over 65% in size
Numbers stand for hits; - = inactive; ? = inconclusive; . = no result given; [ ] = another dose, or the depositor's remark. A selection: hits, their analogues and other compounds. The true share with any hit is near 3.6%. Unless noted, the call rests on the fitted dose curve; in most records, active means well fitted curve in the direction sought with a large enough effect; inconclusive means small, poorly fitted or top-dose-only effect, or another doubt; inactive means no such curve, though single readings can be large; an effect the other way counts as inactive or inconclusive.

SMILES | Rango release inh | PI5P4Ka inh | VDR inhibitor | KAT2A inh | Rango-impB inh | PLK1 PBD block
CC(C)NS(=O)(=O)c1ccc2[nH]c3nc(SCC(=O)Nc4ccc(F)c(F)c4)nnc3c2c1 | . | . | - | . | . | .
COc1ccccc1CN1CC(C(=O)NCCCc2ccc(F)cc2)CCC1=O (stereo not drawn) | - | - | - | - | - | -
COC(=O)C1=C(O)/C(=C\c2ccc(OCC(=O)Nc3ccccc3OC)cc2)N=C1C | - | ? | ? | - | - | 21.2µM
Cc1ccc(Sc2ccccc2CN(C)C)c(N)c1 | . | . | - | - | . | .
Cc1nn(C)c(C)c1CCC(=O)N1CCCC(C(=O)c2cccc(OC(C)C)c2)C1 (stereo not drawn) | - | - | - | - | - | 26.7µM
CCNc1ccc(C(=O)OCC(=O)N2CCCC2)cc1[N+](=O)[O-] | - | - | ? | - | - | 27µM
CCCCOc1ccc(/C=C/C(=O)Nc2ccc(C(N)=O)cc2)cc1 | - | - | 79µM | - | - | -
COCCN(C(=S)Nc1c(C)cccc1C)C(C)c1cccnc1 (stereo not drawn) | - | - | - | - | - | -
CCOC(=O)C(Cc1ccc(O)cc1)NC(=O)c1cc2c(cn1)[nH]c1ccccc12 (stereo not drawn) | . | - | . | . | . | -
O=C1C(O)=C(O)C(=O)c2ccccc21 | - | - | 8.91µM | . | - | -
Cc1ccnc(NC(c2ccccc2)c2ccc3cccnc3c2O)c1 (stereo not drawn) | - | - | ? | . | - | ?
Cn1ncc(Cl)c1C(=O)Nc1cccc(Cl)c1 | - | - | ? | - | - | 23.8µM
CCOc1ccc(NC(=O)Cn2cc(C(C)=O)c3ccccc32)cc1 | - | - | - | - | - | -
CC1=NN(C(N)=S)C(=O)C1N=Nc1c(Br)cc(Br)cc1Br (stereo not drawn) | - | ? | ? | - | - | 24µM
O=C1Nc2ccccc2Nc2ccccc21 | - | - | - | - | - | -
COc1cc(NS(=O)(=O)c2ccc(NC(=S)NC(=O)/C=C/c3ccc(OC)c(OC)c3)cc2)ncn1 | - | - | - | - | - | 13µM
CCCn1c(SCC(=O)NCc2ccc(C)cc2)n[nH]c1=O | - | - | - | - | - | -
CC1(C)OC(C)(C)/C(=C/Nc2ccc(O)cc2)C1=O | - | -70 | - | - | - | -
CCOC(=O)c1ccc(N2CSC3=C(C#N)C(c4ccc(OC)cc4OC)CC(=O)N3C2)cc1 (stereo not drawn) | - | - | - | ? | - | -
COc1ccc2ccccc2c1C1CC(=O)N2CN(C)CSC2=C1C#N (stereo not drawn) | - | -84 | 25µM | 22µM | - | 7.5µM
O=C(Nc1ccc(F)c(Cl)c1)N1CCN(C(=O)c2nsc3ccccc23)CC1 | . | . | - | - | . | .
O=C(O)c1ccc(/C=N/NC(=O)c2cc(-c3ccc4c5c(cccc35)CC4)n[nH]2)cc1 | - | -72.7 | - | - | - | ?
CCN1CCN(CCCN(Cc2ccco2)C(=S)Nc2cc(Cl)ccc2C)CC1 | - | - | - | - | ? | 24µM
CCOCCCNC(=O)c1ccc2c(c1)NC(=O)C(CS(=O)(=O)Cc1ccc(F)cc1Cl)N2 (stereo not drawn) | . | . | - | - | . | .
Cc1ccc(N2NC(=O)/C(=C/c3ccc(-c4ccc(Cl)c(C(=O)O)c4)o3)C2=O)cc1 | - | ? | ? | - | ? | ?
SMILES | Rango release inh | PI5P4Ka inh | VDR inhibitor | KAT2A inh | Rango-impB inh | PLK1 PBD block
CC(C)Cc1ccc(-c2cc(=O)[nH][nH]2)cc1 | - | - | - | - | - | 16.8µM
Cc1ccc(Cl)cc1NCc1nnc2n1CCCCC2 | . | . | - | - | . | .
Nc1ccc2c(c1)C/C(=C/c1ccco1)C2=O | ? | -74.1 | - | ? | ? | ?
O=C(CSc1nc2nc(-c3cccs3)cc(C(F)(F)F)c2c(=O)[nH]1)Nc1ccc(F)c(F)c1 | - | - | - | - | - | 7.5µM
Cc1cccc(NC(=O)/C=C/c2ccc([N+](=O)[O-])s2)c1 | 2.06µM[inhibitor] | - | ? | - | ? | -
COc1ccccc1N1CCN(C(=O)Cn2ncc3ccsc3c2=O)CC1 | . | . | - | - | . | .
Cc1cc(Cl)ccc1N=c1ssnc1Cl | - | -53.4 | ? | 28.2µM | - | 1.5µM
O=C(NN1CCOCC1)c1cn(-c2ccccc2)nc1-c1cccs1 | - | - | - | - | - | 24µM
NC1=NC(=O)/C(=C\c2ccc(O)c([N+](=O)[O-])c2)S1 | - | -79 | - | - | - | -
COC(=O)CC1Oc2ccccc2N(Cc2ccc(C)cc2)C1=O (stereo not drawn) | - | - | - | - | - | 26.7µM
Cc1ccc(-c2nc(CS(=O)(=O)CC(=O)Nc3ccc(Br)cc3F)c(C)o2)cc1 | . | . | - | - | . | .
COC(=O)NC(CCc1ccccc1)C(C(C)=O)C(=O)OC (stereo not drawn) | . | . | - | . | . | .
Cc1ccc(-c2cn3nc(-c4ccccc4)c(-c4ccccc4)nc3n2)cc1 | ? | - | - | - | ? | ?
O=C(NCC1CCCO1)c1ccccc1NS(=O)(=O)c1ccc(Br)s1 (stereo not drawn) | - | - | - | . | - | 24µM
COc1ccc(/C=C2\N=C(c3ccccc3)N(c3ccc(C(=O)O)cc3)C2=O)cc1OC | ? | - | - | - | ? | -
Cn1ncc(S(=O)(=O)Cc2ccccc2)c(Cl)c1=O | - | - | ? | ? | - | 3.4µM
O=C1NC(=O)C2(N1)C(=O)c1cccc3cccc2c13 (stereo not drawn) | . | - | . | . | . | 11µM
CCOC(=O)c1cc(-c2ccccc2)n(-c2cccc(C(=O)Nc3cccc(SC)c3)c2)c1C | . | . | - | - | . | .
CCOC(=O)c1c(-c2ccc(C)cc2)csc1NC(=O)C1CCCO1 (stereo not drawn) | - | - | - | - | - | -
C[C@@H]1CN([C@@H](C)CO)C(=O)Cc2cc(NC(=O)Nc3ccc4c(c3)OCO4)ccc2O[C@@H]1CN(C)C(=O)NC1CCCCC1 | - | - | - | - | - | -
C=CCOc1ccc(C=NNc2ccc(S(=O)(=O)Nc3ccccc3C(=O)O)cc2[N+](=O)[O-])cc1OC | ? | -82.6 | ? | ? | ? | ?
CC1CCC(NC(=O)C2(C)Cc3ccccc3C(=O)N2Cc2ccccc2Cl)CC1 (stereo not drawn) | . | . | - | - | . | .
COCCN(C(=S)Nc1c(C)cc(C)cc1C)C(C)c1cccnc1 (stereo not drawn) | - | - | 45µM | - | - | 6µM
